# Measured values: PubChem BioAssay (NCI)
# Compounds without any hit were thinned out: in the full panel of roughly 79,000, 15% have a hit. Values without a mark were called inactive. Active and inactive are the calls of the source. Cut-off read from the data, not from the text of the source: active = growth inhibition above about 70%; inactive = the rest.
# Tests used:
# [1] = NCI Yeast Anticancer Drug Screen. Data for the rad52 strain (AID 147);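 note: 0% = growth of vehicle-treated control cultures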; conditions: S. cerevisiae rad52 mutant growth inhibition, stronger effect = higher value
# How it was run: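 Inhibition of yeast growth, referenced to vehicle controls, was the measured output for a strain with defective DNA damage repair.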
# [2] = NCI Yeast Anticancer Drug Screen. Data for the wt1 strain (AID 149);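 note: 0% = growth of vehicle-treated wt1 cultures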; conditions: S. cerevisiae wt1 strain (SPY 50644) growth inhibition, stronger effect = higher value
# How it was run: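 Using yeast strain wt1, compound-induced growth inhibition was determined against vehicle-treated cultures.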
# [3] = NCI Yeast Anticancer Drug Screen. Data for the rad50EPP+ strain (AID 151);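 note: 0% = growth of vehicle-treated control cultures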; conditions: S. cerevisiae rad50 mutant strain, stronger effect = higher value
# How it was run: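 Genetically defined yeast (rad50EPP+, DNA damage repair alteration) is grown with compound, and inhibition of growth is expressed relative to vehicle-treated controls.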
# [4] = NCI Yeast Anticancer Drug Screen. Data for the mgt1 strain (AID 153); conditions: S. cerevisiae mgt1 mutant growth inhibition, stronger effect = higher value
# How it was run: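 In the mgt1 strain, test compounds were added and growth inhibition was determined relative to vehicle-treated controls.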
# [5] = NCI Yeast Anticancer Drug Screen. Data for the rad50 strain (AID 155);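 note: 0% = growth of vehicle-only cultures of the same strain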; conditions: S. cerevisiae rad50 strain growth inhibition, stronger effect = higher value
# How it was run: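 Relative growth inhibition (compound vs vehicle) was measured in yeast with a defined repair-gene alteration.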
# [6] = NCI Yeast Anticancer Drug Screen. Data for the mec2-1 strain (AID 157); conditions: S. cerevisiae mec2-1 strain, stronger effect = higher value
# How it was run: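 Each compound was tested on mec2-1 yeast, a strain altered in DNA damage repair or cell cycle control. Growth inhibition is reported relative to vehicle.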
# [7] = NCI Yeast Anticancer Drug Screen. Data for the rad14 strain (AID 159);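 note: 0% = growth of vehicle-treated control cultures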; conditions: S. cerevisiae rad14 strain growth inhibition, stronger effect = higher value
# How it was run: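 Screen for anticancer potential: a yeast strain altered in DNA damage repair is grown with compound, and reduced growth is quantified against vehicle controls.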
# [8] = NCI Yeast Anticancer Drug Screen. Data for the sgs1 mgt1 strain (AID 161);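 note: 0% = growth of cultures given vehicle only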; conditions: S. cerevisiae sgs1 mgt1 strain, stronger effect = higher value
# How it was run: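 Read-out: growth inhibition vs vehicle controls. Cells: mutant yeast strain deficient in DNA damage repair.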
# [9] = NCI Yeast Anticancer Drug Screen. Data for the CLN2oe strain (AID 163);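 note: 0% = growth of vehicle-only control cultures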; conditions: S. cerevisiae CLN2oe strain, stronger effect = higher value
# How it was run: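 First, the altered yeast strain was treated with each compound; second, its growth was measured; finally, inhibition was derived by comparison with vehicle controls.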
# [10] = NCI Yeast Anticancer Drug Screen. Data for the cln2 rad14 strain (AID 165);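 note: 0% = growth equal to vehicle treated cultures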; conditions: S. cerevisiae cln2 rad14 strain, stronger effect = higher value
# How it was run: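 Test compounds were added to cln2 rad14 yeast cultures; inhibition of growth was then determined by comparison with vehicle treatment.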
# [11] = NCI Yeast Anticancer Drug Screen. Data for the bub3 strain (AID 167); conditions: S. cerevisiae bub3 mutant strain, stronger effect = higher value
# How it was run: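 Screening used yeast with an engineered genetic alteration affecting cell cycle control. Compound-exposed cultures were compared with vehicle cultures, and reduced growth was taken as inhibition.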
# [12] = at 5.0 µM (retest, dose inferred, filed as 0.5)
# [13] = at 50.0 µM (retest, dose inferred, filed as 5.0)
smiles,measurement,setting,value
CC(=O)NC(c1nc2cc(C)c(C)cc2[nH]1)c1nc2cc(C)c(C)cc2[nH]1,growth inhibition,[1]; at 1.2 µM,0%
same,growth inhibition,[1]; at 3.7 µM,-2%
same,growth inhibition,[1]; at 11.0 µM,5%
same,growth inhibition,[1]; at 33.0 µM,28%
same,growth inhibition,[1]; at 100.0 µM,62%
same,growth inhibition,[2]; at 1.2 µM,-20%
same,growth inhibition,[2]; at 3.7 µM,-28%
same,growth inhibition,[2]; at 11.0 µM,-14%
same,growth inhibition,[2]; at 33.0 µM,16%
same,growth inhibition,[2]; at 100.0 µM,62%
same,growth inhibition,[3]; at 1.2 µM,-1%
same,growth inhibition,[3]; at 3.7 µM,7%
same,growth inhibition,[3]; at 11.0 µM,1%
same,growth inhibition,[3]; at 33.0 µM,19%
same,growth inhibition,[3]; at 100.0 µM,47%
same,growth inhibition,[4]; at 1.2 µM,11%
same,growth inhibition,[4]; at 3.7 µM,19%
same,growth inhibition,[4]; at 11.0 µM,31%
same,growth inhibition,[4]; at 33.0 µM,59%
same,growth inhibition,[4]; at 100.0 µM,80% (active)
same,growth inhibition,[5]; at 1.2 µM,13%
same,growth inhibition,[5]; at 3.7 µM,4%
same,growth inhibition,[5]; [12],29%
same,growth inhibition,[5]; at 11.0 µM,15%
same,growth inhibition,[5]; at 33.0 µM,39%
same,growth inhibition,[5]; [13],94% (active)
same,growth inhibition,[5]; at 50.0 µM,61.3%
same,growth inhibition,[5]; at 100.0 µM,67%
same,growth inhibition,[6]; at 1.2 µM,11%
same,growth inhibition,[6]; at 3.7 µM,15%
same,growth inhibition,[6]; [12],36%
same,growth inhibition,[6]; at 11.0 µM,22%
same,growth inhibition,[6]; at 33.0 µM,42%
same,growth inhibition,[6]; [13],94% (active)
same,growth inhibition,[6]; at 50.0 µM,37.2%
same,growth inhibition,[6]; at 100.0 µM,78% (active)
same,growth inhibition,[7]; at 1.2 µM,-22%
same,growth inhibition,[7]; at 3.7 µM,-21%
same,growth inhibition,[7]; at 11.0 µM,-9%
same,growth inhibition,[7]; at 33.0 µM,21%
same,growth inhibition,[7]; at 100.0 µM,66%
same,growth inhibition,[8]; [12],-16%
same,growth inhibition,[8]; [13],78% (active)
same,growth inhibition,[8]; at 50.0 µM,57.5%
same,growth inhibition,[9]; at 1.2 µM,-11%
same,growth inhibition,[9]; at 3.7 µM,2%
same,growth inhibition,[9]; at 11.0 µM,-18%
same,growth inhibition,[9]; at 33.0 µM,12%
same,growth inhibition,[9]; at 100.0 µM,62%
same,growth inhibition,[10]; [12],51%
same,growth inhibition,[10]; [13],92% (active)
same,growth inhibition,[10]; at 50.0 µM,42.8%
same,growth inhibition,[11]; at 1.2 µM,-2%
same,growth inhibition,[11]; at 3.7 µM,15%
same,growth inhibition,[11]; [12],16%
same,growth inhibition,[11]; at 11.0 µM,22%
same,growth inhibition,[11]; at 33.0 µM,56%
same,growth inhibition,[11]; [13],82% (active)
same,growth inhibition,[11]; at 50.0 µM,63.1%
same,growth inhibition,[11]; at 100.0 µM,82% (active)
